From PubChem BioAssay (Tox21)
Results filed as inconclusive are left out. The source made the active and inactive calls. Unless noted, the call rests on the fitted dose curve; in most records, active means well fitted curve in the direction sought with a large enough effect in the repeat runs; inconclusive means weak or mixed curves; inactive means no such curve, though single readings can be large; an effect the other way counts as inactive or inconclusive.

Legend:
[1] = qHTS assay to identify small molecule antagonists of the estrogen receptor alpha (ER-alpha) signaling pathway using the BG1 cell line in the presence of 0.1 nM 17-beta-estradiol - cell viability counter screen (AID 1259241); conditions: VM7Luc4E2 (BG1) viability, CellTiter-Fluor protease, 22 h, 0.1 nM estradiol agonist added; series mostly up to 92.4 µM; further: nearly all actives have a fitted effect of over 40% in size
How it was run: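 Estradiol-stimulated (0.1 nM) VM7Luc4E2 cells exposed to compounds 22 hr; viability measured by fluorescence of cleaved CellTiter-Fluor substrate after 30 min.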

[2] = qHTS assay to identify small molecule antagonists of the androgen receptor (AR) signaling pathway using the MDA cell line in the presence of 0.5 nM R1881 - cell viability counter screen (AID 1259242); conditions: MDA-kb2 viability, CellTiter-Fluor protease fluorescence, 16 h; series mostly up to 92.4 µM; further: nearly all actives have a fitted effect of over 45% in size
How it was run: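 Live-cell protease activity was measured by CellTiter-Fluor fluorescence after 30 min. Before that, MDA-kb2 MMTV-luciferase cells had 16 hr at 37C without CO2, exposed to test compounds and 0.5 nM R1881 final.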

[3] = molecular target: Estrogen receptor (Homo sapiens) (UniProt P03372); experiment: qHTS assay to identify small molecule antagonists of the estrogen receptor alpha (ER-alpha) signaling pathway using the BG1 cell line in the presence of 0.1 nM 17-beta-estradiol (AID 1259244); conditions: VM7Luc4E2 (BG1) ERE-luciferase, antagonist mode, 0.1 nM E2, 22 h; series mostly up to 92.4 µM; further: nearly all actives have a fitted effect of over 50% in size
Chain of Estrogen receptor (Homo sapiens) (P03372 whole entry, looked up): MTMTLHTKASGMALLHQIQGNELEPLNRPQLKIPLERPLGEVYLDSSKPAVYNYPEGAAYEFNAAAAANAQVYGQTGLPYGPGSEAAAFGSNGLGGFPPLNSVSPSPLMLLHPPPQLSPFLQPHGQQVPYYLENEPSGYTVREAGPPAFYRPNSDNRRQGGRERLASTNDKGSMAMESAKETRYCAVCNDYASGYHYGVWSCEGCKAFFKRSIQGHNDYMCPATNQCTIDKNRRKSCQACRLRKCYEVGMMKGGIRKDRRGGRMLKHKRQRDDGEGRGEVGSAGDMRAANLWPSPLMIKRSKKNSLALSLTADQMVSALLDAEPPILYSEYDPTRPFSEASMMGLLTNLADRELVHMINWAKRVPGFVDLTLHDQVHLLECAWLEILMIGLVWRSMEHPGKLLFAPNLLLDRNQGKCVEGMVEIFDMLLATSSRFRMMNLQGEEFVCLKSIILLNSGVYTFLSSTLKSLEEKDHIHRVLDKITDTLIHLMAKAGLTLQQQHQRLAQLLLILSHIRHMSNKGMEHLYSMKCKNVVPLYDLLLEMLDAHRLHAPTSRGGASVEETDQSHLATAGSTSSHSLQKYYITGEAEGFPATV
How it was run: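 Luciferase luminescence (ONE-Glo, 30 min at room temperature) was read after 22 hr at 37C exposure to compounds plus 17beta-estradiol at 0.1 nM final. Cells were VM7Luc4E2 with endogenous ER-alpha and an ERE-driven luciferase, pre-cultured 5 days in hormone-depleted medium.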

[4] = qHTS assay to identify small molecule phospholipidosis (PLD) inducers (AID 1259344; active means well fitted curve in the direction sought with a large enough effect; an effect the other way counts as inactive or inconclusive); conditions: HepG2 phospholipidosis, LipidTOX Red imaging, 24 h; series mostly up to 38.3 µM
How it was run: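 Phospholipid accumulation was scored by imaging: fixed, Hoechst-counterstained HepG2 cells stained with LipidTOX Red after 24 h compound exposure at 37 C. Read-outs were pit count and pit intensity per well or per cell, with amiodarone and DMSO controls.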

[5] = qHTS assay to identify small molecule HDAC inhibitors - cell viability counter screen (AID 1259365); conditions: HCT-116 viability, CellTiter-Glo ATP luminescence, 2 h; series mostly up to 92.4 µM; further: nearly all actives have a fitted effect of over 50% in size
How it was run: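 After overnight seeding at 1,500 cells per well, wild-type HCT-116 cultures took up compounds in DMSO for 2hr at 37 C. Viable cell content came from luminescence with CellTiter-Glo.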

[6] = qHTS assay to identify small molecule antagonists of the sonic hedgehog signaling (Shh) pathway - cell viability counter screen (AID 1259367); conditions: NIH/3T3 Gli1-Luc viability, CellTiter-Fluor, 24 h; series mostly up to 92.4 µM; further: nearly all actives have a fitted effect of over 55% in size
How it was run: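 Viability was read by CellTiter-Fluor fluorescence in the same wells, reagent added 23 hr into compound treatment and incubated 1 hr at 37C. The 3T3 Gli1-Luc reporter cells (2,000/well) received conditioned medium after compound and ran 24 hr.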

[7] = qHTS assay to identify small molecule HDAC inhibitors (AID 1259364); conditions: HCT-116 HDAC-Glo I/II luminescence, 2 h; series mostly up to 92.4 µM; further: nearly all actives have a fitted effect of over 45% in size; further: potency means the concentration at half of the fitted maximal effect
How it was run: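 Luminescence read after 30 min room-temperature HDAC-Glo incubation measures cellular class I/II HDAC activity. Compounds were applied for 2 hr at 37 C to HCT-116 wild-type cells seeded the day before.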

[8] = qHTS assay to identify small molecule agonists of the sonic hedgehog signaling (Shh) pathway - cell viability counter screen (AID 1259366); conditions: NIH/3T3 Gli1-Luc viability, CellTiter-Fluor, 24 h; series mostly up to 92.4 µM; further: nearly all actives have a fitted effect of over 50% in size
How it was run: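 Same-well cytotoxicity read. Gli1-Luc reporter 3T3 cells; compounds 24hr, 37C/5% CO2; CellTiter-Fluor fluorescence.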

[9] = qHTS assay to identify small molecule agonists of the sonic hedgehog signaling (Shh) pathway (AID 1259368; calls by dose curve;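 further: NIH/3T3-derived 3T3Gli1-Luc cells carrying a stable Gli1-driven firefly luciferase reporter; nearly all actives have a fitted effect of over 15% in size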); conditions: NIH/3T3 Gli1-Luc reporter, luciferase, 24 h; series mostly up to 92.4 µM
How it was run: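 Luminescence was read after 30 min at room temperature with luciferase reagent. Before that, 3T3Gli1-Luc cells (NIH/3T3 clone, stable Gli1-Luc reporter; 2,000/well) were exposed to compounds for 24 hr at 37C, 5% CO2, compounds being added 4 hr post-plating.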

Measured: Potency

[O-][N+](=Nc1ccccc1)c1ccccc1
not listed: [7] | [8] | [9]
inactive: all other assays above

OCC(CO)(CO)COCC(CO)(CO)CO
not listed: [4]
inactive: all other assays above

O=C(O)c1cccc(C(=O)O)n1
not listed: [4]
inactive: all other assays above

CC(C)COC(=O)c1ccccc1O
not listed: [4]
inactive: all other assays above

C=CCOCC(O)CS(=O)(=O)O (configuration not stated)
not listed: [4]
inactive: all other assays above

C=C(C)C1CC=C(C)C(O)C1 (configuration not stated)
not listed: [4]
inactive: all other assays above

CC/C=C\C#N
not listed: [4]
inactive: all other assays above

CC(C)[N+](C)(C)CC(O)COc1cccc2ccccc12 (configuration not stated)
not listed: [7]
inactive: all other assays above

CCCc1ccc(N)cc1
not listed: [4]
inactive: all other assays above

CCC(C(=O)NC(N)=O)c1ccccc1 (configuration not stated)
not listed: [7]
inactive: all other assays above

CCCCN(CCO)CCO
not listed: [4]
inactive: all other assays above

COC(=O)CCCC(=O)O
not listed: [4]
inactive: all other assays above

Oc1ccc2c(c1)OC[C@@H](N1CCC(O)(c3ccc(F)cc3)CC1)[C@H]2O
active: [7] 2370 nM
not listed: [4] | [9]
inactive: all other assays above

Fc1ccccc1-c1ccccc1
not listed: [4]
inactive: all other assays above

NCCN1CCNC1=O
not listed: [4] | [6]
inactive: all other assays above

O=C(O)C(O)[C@H](O)[C@@H](O)[C@H](O)[C@H](O)CO (some centres not stated)
not listed: [4] | [6]
inactive: all other assays above

CC(C)c1cccc(C(C)C)c1N
not listed: [4] | [8]
inactive: all other assays above

COc1ccc(COC=O)cc1
not listed: [4] | [6] | [8]
inactive: all other assays above

CCC(=O)Nc1cccc(N)c1
not listed: [4] | [6]
inactive: all other assays above

C/C=C1\C(=O)C[C@H]2[C@@H]3CCC4=CC(=O)CC[C@]4(C)[C@H]3CC[C@]12C
not listed: [4] | [8]
inactive: all other assays above

CC/C=C\CCCCO
not listed: [4] | [7]
inactive: all other assays above
